About 64,000 (15%) of roughly 420,000 compounds were called active. About 27% were inconclusive and are not listed. Calls follow the shape of the dose curve; as a rule, active = well fitted inhibition curve with a large enough effect; inconclusive = small, poorly fitted or top-dose-only effect; inactive = flat fitted curve, though single readings scatter. Only a sample is shown.
% is scaled to controls: 0 for no effect and ±100 for the full control effect; potency is read from the fitted curve at half-maximal effect.

A short description of this test: qHTS for Inhibitors of human tyrosyl-DNA phosphodiesterase 1 (TDP1): qHTS in cells in absence of CPT. Also: nearly all actives have a fitted effect of over 55% in size. To be noted: DT40 Tdp1-/- hTDP1 cells, no CPT, ATP luminescence, 48 h; activity change, negative = growth inhibition: at 46.2 µM (top of the series). In a few lines:
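Chicken DT40 Tdp1-/- cells stably complemented with human TDP1 were seeded at 400 cells/well with DMSO in place of 20 nM camptothecin. After compound pinning, cells grew at least 48 hr at 37 °C; viability read by CellTiter-Glo luminescence.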
For `Cn1nccc1NS(=O)(=O)c1ccc(F)cc1`, the “activity change, negative = growth inhibition” value was -11.8% (inactive).
On the same count and under the same terms, as for `COc1ccc(N2C(=O)c3ccccc3NC2c2ccc(OC)c(CN3CCOCC3)c2)cc1` (centres undefined), the figure is -19.5% (inactive); as for `COc1ccc(C2CC(c3cccs3)=NN2C(=O)CSc2nncs2)cc1OC` (centres undefined), -23.6% (inactive).
On to `CCC(CC)c1nn2cc(-c3ccccc3)nc2s1`, for which the “activity change, negative = growth inhibition” value was -10.9% (inactive).
For `CCNc1nc(N)nc(-c2cc(Cl)ccc2OC)n1`, the “activity change, negative = growth inhibition” value was -7.89% (inactive).
On the same count and under the same terms, as for `COc1ccccc1CNC(=O)COn1nnc2ccc(S(=O)(=O)N3CCOCC3)cc21`, the figure is -30% (inactive).
Turning to `Cc1ccc(-c2nn(CCC(=O)Nc3ccc(Cl)c(Cl)c3)c(=O)c3ccccc23)cc1`, the Potency was 23.1 µM (active).
Take `O=C(Nc1ccccc1-c1ccccc1)c1cccs1`: the Potency is 23.1 µM (active).
In the case of `CCCC[C@@H]1CN=C(N)N1CCc1cc(C(F)(F)F)cc(C(F)(F)F)c1`, the Potency is 1.3 µM (active).
For `COc1ccc(CN2C3CCCC2CC(NC(=O)c2cccc(F)c2)C3)cc1` (centres undefined), the “activity change, negative = growth inhibition” value is -4.72% (inactive).
On to `O=C(Nc1ccccc1)Nc1nc2ccccc2s1`, for which the “activity change, negative = growth inhibition” value is -2.58% (inactive).
The same measure, in the same setting: as for `Cc1cc(=O)oc2c(C)c(OCC(=O)NCCc3ccc(S(N)(=O)=O)cc3)ccc12`, the figure is 2.29% (inactive).
Still for that read-out and setting: to `CC(=O)c1ccc(NC(=O)C(C)OC(=O)c2ccc(NS(=O)(=O)c3ccc4[nH]c(=O)[nH]c4c3)cc2)cc1` (centres undefined) belongs 8.98% (inactive).
Turning to `COC(=O)[C@]1(S(=O)(=O)c2ccccc2)C[C@@H]2ON=C(c3ccc(OC)cc3)[C@@H]2C1`, the “activity change, negative = growth inhibition” value is -18.7% (inactive).
Same read-out and setting: as for `O=C(Nc1ccc2c(c1)OCO2)C1CC1(Cl)Cl` (centres undefined), the figure is -18.3% (inactive); as for `Cc1noc(C)c1S(=O)(=O)NCCc1ccc(S(N)(=O)=O)cc1`, -8.65% (inactive); as for `Cc1ccc(CNC(=O)CCNC(=O)Cn2ccc3ccccc3c2=O)cc1`, -6.74% (inactive).
The same measure, in the same setting: as for `COc1ccc(N2CCN(S(=O)(=O)c3ccc4c(c3)N(C(C)=O)CCO4)CC2)cc1`, the figure is -8.63% (inactive); as for `O=C(COC(=O)/C=C/c1ccc2c(c1)OCO2)NC1CCS(=O)(=O)C1` (centres undefined), 14.5% (inactive); as for `CC(=O)Nc1ccc2nc(NC(=O)CS(=O)(=O)c3ccc(F)cc3)sc2c1`, -14.1% (inactive).
`Cc1ccc(NC(=O)Nc2nnc(-c3ccncc3)s2)cc1`: the Potency was 11.6 µM (active).
Take `Fc1cccc(-n2ncc3c2ncn2nc(-c4ccccc4Cl)nc32)c1`: the “activity change, negative = growth inhibition” value is -15.3% (inactive).
Turning to `O=C(NC1CCN(S(=O)(=O)c2ccc(F)cc2)CC1)c1ccccc1`, the “activity change, negative = growth inhibition” value is 6.91% (inactive).
In the case of `COc1ccccc1C1=CC(=O)CCC1`, the “activity change, negative = growth inhibition” value is -12% (inactive).
For the molecule `CCOc1ccc(NC(=O)CN(C)C(=O)c2cccc(S(=O)(=O)N3CCCC3)c2)cc1OCC`, the Potency result is “inactive”.
For `CC1(C)OC(=O)C2=C(C[C@@H](C3CC3)O[C@H]2c2ccc(Cl)cc2)O1`, the “activity change, negative = growth inhibition” value was -11.7% (inactive).
In the case of `CN(Cc1ccccc1)C(=O)C(=O)c1cn(CC(=O)N2CCCC2)c2ccccc12`, the “activity change, negative = growth inhibition” value is -19.2% (inactive).
Take `Cc1csc[n+]1CCC1CCCCC1`: the Potency was 10 µM (active).
`O=C(CN(C(=O)c1csnn1)c1ccc(Br)cc1)NC1CCCC1`: the “activity change, negative = growth inhibition” value is -4.15% (inactive).
Same read-out and setting: as for `CC(=O)c1cc2c(cc1N)OCO2`, the figure is -20.4% (inactive).
The same measure, in the same setting: to `Cc1ccc2nc(NCCCNC(=O)c3cnccn3)c(C#N)cc2c1` belongs -1.12% (inactive).
Still for that read-out and setting: as for `O=C(CCCOc1ccccc1)NNC(=O)c1ccc(Cl)cc1`, the figure is 5.41% (inactive); as for `Cc1ccc(S(=O)(=O)N(C)CC(=O)NC2CCCC2)cc1`, -2.7% (inactive).
For the molecule `COC1[C@H](OC(N)=O)C(O)[C@H](Oc2ccc3c(O)c(NC(=O)c4ccc(O)c(CC=C(C)C)c4)c(=O)oc3c2C)OC1(C)C` (some centres undefined), the “activity change, negative = growth inhibition” value is -6.85% (inactive).
Take `COC(=O)[C@@]1(Sc2ccc(C)cc2)CC(=O)N(c2cccc(SC)c2)[C@@H]1c1ccccc1`: the “activity change, negative = growth inhibition” value was -80.6% (inactive).
The same measure, in the same setting: as for `Cc1ccc(NC(=O)[C@H](Cc2ccccc2)NC(=O)CC[C@H]2O[C@@H](n3ccc(=O)[nH]c3=O)[C@H](O)[C@@H]2O)cc1C`, the figure is 3.83% (inactive).
Same read-out and setting: as for `Cc1ccc(C(=O)NCC(c2cccs2)N(C)C)cc1S(=O)(=O)N1CCOCC1` (centres undefined), the figure is 19.3% (inactive); as for `CC(C)(C)C1CCC(=NNC(=O)c2ccc(Br)o2)CC1` (centres undefined), -6.8% (inactive).
The same measure, in the same setting: as for `O=C(Nc1cnccn1)c1cccnc1`, the figure is 5.01% (inactive).
As for `Cc1ccc(-n2nc3c(c2NC(=O)CCC2CCCCC2)CS(=O)C3)cc1` (centres undefined), the “activity change, negative = growth inhibition” value is -21.2% (inactive).
Same read-out and setting: as for `Cc1cc([N+](=O)[O-])c(N2CCC[C@@H]2C(=O)O)c([N+](=O)[O-])c1`, the figure is -16.3% (inactive).
Take `COc1ccc(N=Nc2c(-c3ccc(OC)cc3)[nH]oc2=O)cc1`: the “activity change, negative = growth inhibition” value is -12.5% (inactive).
Still for that read-out and setting: as for `Cc1ccc(S(=O)(=O)n2nc(C)c(S(=O)(=O)N3CCCCCC3)c2C)cc1`, the figure is -4.52% (inactive).
Consider `Nc1ccccc1-c1nc2ccncc2[nH]1`, for which the “activity change, negative = growth inhibition” value was 5.85% (inactive).
`O=S(=O)(c1ccccc1)c1nc(-c2ccc(Cl)cc2Cl)oc1N1CCCCC1`: the Potency was 13 µM (active).
For the molecule `CC1(C(=O)O)CCC(C(=O)Nc2ccc(Cl)c(Cl)c2)C1(C)C` (centres undefined), the “activity change, negative = growth inhibition” value is 9.89% (inactive).
`CCOc1ccc(NC(=O)c2c(NC(=O)Cc3ccccc3)sc3c2CCCCC3)cc1`: the Potency was 20.6 µM (active).
Turning to `COc1ccccc1OCCn1c(SCC(N)=O)nc2ccccc21`, the “activity change, negative = growth inhibition” value is -6.59% (inactive).
Take `Cc1ccccc1NC(=O)C(C)c1ccc(-c2ccccc2)c(F)c1` (centres undefined): the Potency is 16.4 µM (active).
Regarding `CCOC(=O)N1CCC(N2CCOc3ccc(CN4CCC(O)(c5cccnc5)CC4)cc3C2)CC1`, the “activity change, negative = growth inhibition” value was -21.8% (inactive).
Still for that read-out and setting: to `Fc1ccccc1Cc1ccc(Cl)nn1` belongs 5.81% (inactive).
With `O=C(O)C(=Cc1ccccc1[N+](=O)[O-])c1ccccc1`, the “activity change, negative = growth inhibition” value was -12.4% (inactive).
`COc1cc2nc(SCC(=O)Nc3ccccc3F)n3nc(-c4ccccc4)nc3c2cc1OC`: the “activity change, negative = growth inhibition” value was 0.878% (inactive).
Still for that read-out and setting: to `CCC(C)c1ccc(O)c(/C=N/O)c1` (centres undefined) belongs 16.9% (inactive).

The values above are taken from PubChem BioAssay AID686978 (National Center for Advancing Translational Sciences (NCATS), 2013).
